# Rows were chosen to be rich in hits. Some 14% of all compounds tested hit in one or more screens of this group.
# HADH2 inhib = blocks human hydroxyacyl-CoA dehydrogenase type II | Q99714 | recombinant HADH2, NADH fluorescence, beta-hydroxybutyryl-CoA | Potency, µM (series often up to 57.1 µM), for the others: at the highest dose activity change, negative = inhibition, hits mostly inhibitors | actives 3.4% (n = 73,000) | AID 886; further: potency means the concentration at half of the fitted maximal effect; on the % scale 0 is the no-effect control and ±100 the full control effect; nearly all actives have a fitted effect of over 60% in size
# Target sequence (Q99714 whole entry, looked up, one chain of several): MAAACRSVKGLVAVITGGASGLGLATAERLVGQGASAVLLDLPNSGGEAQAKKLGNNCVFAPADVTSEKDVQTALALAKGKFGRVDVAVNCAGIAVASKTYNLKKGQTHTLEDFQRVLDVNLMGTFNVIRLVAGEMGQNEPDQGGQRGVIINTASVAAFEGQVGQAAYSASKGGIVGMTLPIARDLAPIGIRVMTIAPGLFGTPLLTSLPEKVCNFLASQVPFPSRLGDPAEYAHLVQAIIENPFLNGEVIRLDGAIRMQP
#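 Read-out: 360 nm excitation, 450 nm emission, kinetic over 4 min. Conditions: His-tagged human HADH2 20 nM, pH 9.0 Tris with Tween-20, 1 mM NAD+, 90 uM beta-hydroxybutyryl-CoA.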
# HSD17B inh = inhibitors of human HSD17B10 dehydrogenase | Potency, µM (titrated, usually from 57.1 µM), for the others: at the highest dose activity change, negative = inhibition, actives largely listed as inhibitors | actives 7.6% (n = 75,000) | recombinant HSD17B10, NADH fluorescence kinetic | AID 893 | Q99714;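 further: the protocol describes HADH2 (HSD17B10) and not the HSD17B4 of the title; potency means the concentration at half of the fitted maximal effect; on the % scale 0 is the no-effect control and ±100 the full control effect; nearly all actives have a fitted effect of over 70% in size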
#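 Enzyme plus compound, 15 min room temperature; substrate mix added (NAD+ 1 mM, beta-hydroxybutyryl-CoA 90 uM final); plates read kinetically for NADH fluorescence. HADH2 was His-tagged, E. coli-derived, 20 nM.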
# 4MU fluor = 4-MU region autofluorescence | compound autofluorescence, 340/450 nm, 4-MU equivalents; stronger effect = higher value | max dye-equivalent concentration, M | actives 11% (n = 59,000) | AID 589; in the data active means max dye-equivalent concentration above about 10 nM; inconclusive means mostly about 1.1 nM to 9.6 nM
#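 Compounds in 100 mM Tris, pH 8.0, sat 15 min at room temperature before fluorescence was read at 340 nm excitation/450 nm emission; a per-plate six-point 4-MU standard curve converted signals to dye-equivalent concentration at each compound concentration.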
# AID923 = qHTS Assay for Allosteric/Competitive Inhibitors of Caspase-1: Spectroscopic Profiling in AFC Spectral Region | compound fluorescence, AFC spectral region (405/520 nm) | Potency, µM (top dose mostly 57.5 µM), for the others: at the top dose fluorescence increase, actives largely listed as activators | actives 1.1% (n = 75,000) | AID 923, 2007; further: potency means the concentration at half of the fitted maximal effect; 0% is about no effect
#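 Compound autofluorescence profiled at 405 nm ex/520 nm em during kinetic caspase 1 run (50 nM enzyme, 5 uM Ac-WEHD-AFC, HEPES pH 7.5, 10 mM DTT). Titration up to 57 uM; baseline from regression intercept, normalized to AFC standard curve.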
# CRE-bla Fsk = CRE-bla signaling modulation under forskolin stimulation | CHO CRE-bla reporter (cAMP response element driving beta-lactamase), forskolin EC10, beta-lactamase ratio | Potency, µM (titrated, usually from 38.2 µM), for inactives: at the top dose activity change, negative = inhibition, hits mostly activators | actives 2.5% (n = 71,000) | AID 662; active means well fitted activation curve with a large enough effect in the signal ratio, with a control signal flat, not every such curve was filed as active; inconclusive means small, poorly fitted or top-dose-only effect, or effect the other way, or a change in a side signal; the % refers to the signal ratio; further: potency means the concentration at half of the fitted maximal effect; % of control where 0% means no effect
#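 CRE-bla CHO cells stimulated with EC10 NKH 477 (water-soluble forskolin) and compound titrations, 3 h at 37C; beta-lactamase read with CCF4 after 2 h at room temperature. Activity from 460/530 nm emission ratio, AC50 values for positive or negative modulation.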
# A350 autofl = compounds fluorescent in Alexa 350 spectral region. AID 590. Compound autofluorescence, 340/450 nm, Alexa 350 dye-equivalents; stronger effect = higher value. max dye-equivalent concentration, M. actives 11% (n = 59,000); in the data active means max dye-equivalent concentration above about 10 nM; inconclusive means mostly about 1.1 nM to 9.6 nM
# * hit, by the source's call; i = inactive; ? = inconclusive; . = not tested or not shown; [ ] = another dose, or the depositor's remark. Unless noted, the call rests on the fitted dose curve; in most records, active means well fitted curve in the direction sought with a large enough effect; inconclusive means small, poorly fitted or top-dose-only effect, or another doubt; inactive means no such curve, though single readings can be large; an effect the other way counts as inactive or inconclusive.
SMILES,HADH2 inhib,HSD17B inh,4MU fluor,AID923,CRE-bla Fsk,A350 autofl
OC1c2ccccc2-c2nc3ccccc3cc21 (centres undefined),6.3%,25.1µM*,.,-0.1%,10.3%,.
Cc1noc(C)c1-c1nc(N(C)C)c2ccccc2n1,3.98µM*,?,i,0.7%,?,i
O=C(CSc1nc(-c2ccccc2)cs1)Nc1nccs1,-3.2%,-2.0%,i,-0.3%,12.6%,i
COc1cc(-c2[o+]c3cc(O)cc(O)c3cc2O)cc(O)c1O,0.794µM*,-16.6%[11.4 µM],i,-1.3%[11.5 µM],-13.5%[7.6 µM],i
C[C@](O)(c1ccccc1)c1nccc2ccccc12,1.5%[11.4 µM],3.5%[11.4 µM],i,-0.1%[11.5 µM],11.4%[7.6 µM],i
c1ccc2c3c(cc(N4CCOCC4)c2c1)OC1(N2CCOCC2)CCCCC1O3 (centres undefined),-23.5%,31.6µM*,7.78e-08M*,-2.0%,-2.0%,5.65e-08M*
O=C1NC(=O)c2c(NC(=O)C3CCCO3)cccc21 (centres undefined),?,31.6µM*,2.2e-07M*,0.5%,?,2.77e-07M*
Fc1ccccc1CSc1nnc(-c2cnccn2)n1Cc1ccco1,-3.5%,4.9%,i,-0.8%,?,?
C[C@H](C[C@H](N)C(=O)O)C(=O)O,-2.0%,-1.8%,.,-1.2%,-4.0%,.
COc1ccc(-c2nnc3sc(COc4ccccc4)nn23)cc1,.,.,i,.,.,i
O=C(NCc1ccccn1)c1ccc(NC(=O)c2ccco2)cc1,1.6%,5.9%,i,-0.3%,-5.4%,i
CCN(CC)CCCN1C(=O)c2oc3ccccc3c(=O)c2C1c1cccc(OC)c1OC (centres undefined),10.1%,3.8%,1.23e-08M*,4.1%,-3.8%,1.57e-08M*
O=C(Nc1ccc2oc(-c3ccc(F)cc3)nc2c1)c1ccccc1F,?,20µM*,4.01e-08M*,1.7%,4.1%,2.61e-08M*
Cc1nn(CC(O)Cn2cnc3c2c(=O)n(C)c(=O)n3C)c(C)c1Br (centres undefined),-1.7%,2.4%,i,-0.2%,?,i
Fc1ccc(C2C3=C(Nc4ncnn42)c2ccccc2OC3c2ccncc2)cc1 (centres undefined),.,.,4.95e-08M*,.,.,5.86e-08M*
Cc1nc(C)c2c(=O)cc(-c3ccccc3)[nH]c2n1,31.6µM*,31.6µM*,1.46e-07M*,1.0%,?,1.65e-07M*
COc1cc2c(cc1NC(=O)COC(=O)C1CC(=O)N(Cc3ccco3)C1)oc1ccccc12 (centres undefined),?,25.1µM*,?,2.0%,-24.7%,?
CC1CCN(S(=O)(=O)c2cc(Cl)ccc2Br)CC1,-8.5%,-7.9%,?,0.4%,?,1.41e-08M*
CCCn1c(-c2ccc(F)cc2)nc2c(NCC3CCN(C)CC3)nc(C)nc21,-11.4%,25.1µM*,.,-0.2%,-9.7%,.
Cc1sc2nc3c4ccccc4c(NCc4ccco4)nn3c(=O)c2c1C,?,25.1µM*,1.25e-07M*,14.6%,?,1.5e-07M*
COC(=O)c1ccc(CSc2nc3scc(-c4cccs4)c3c(=O)[nH]2)o1,10µM*,20µM*,i,2.6%,?,i
CC[C@](N)(CCC(=O)O)C(=O)O,-13.6%,5.4%,.,0.1%,-6.0%,.
CCCCCC1=C2CNC(C)(C(=O)OC)C=C2C(C)C1=O (centres undefined),-5.7%,-26.6%,.,1.0%,-14.1%,.
CCn1c(=O)cc(SCC(=O)Nc2ccc3c(c2)OCCO3)c2ccccc21,-12.5%,-22.1%,i,0.5%,?,i
Nc1nccs1,?,-3.3%,.,2.5%,-6.2%,.
COc1ccc(O[C@H]2C=C[C@@H](c3ccccc3)O[C@H]2CO/N=C2/c3cc(OC)ccc3O[C@@H](c3cccc(OC)c3)[C@H]2O)cc1,-5.7%[11.4 µM],1.7%[11.4 µM],.,-5.8%[11.5 µM],.,.
Cc1cc(C)nc(N2CCC(CNC(=O)CCc3ccccc3)CC2)n1,-7.8%,31.6µM*,i,1.4%,8.6%,i
CCCOC(=O)c1[nH]c2c(c1C)C(=O)CC(c1ccc(OC)c(OC)c1)C2 (centres undefined),10.6%,-8.6%,i,-1.7%,6.8%,i

# Compound activity from PubChem BioAssay.
